Calls of active or inactive are those of the source. The rule behind the calls is not given here.
Target: Estrogen receptor (Homo sapiens) (UniProt P03372)
Assay: displacement of fluorescent estrogen from ERalpha – cell-based, Cos7 ERalpha-GFP, flow cytometry, primary screen (AID 1211);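 note: 0% = DMSO vehicle wells and 100% = no E2-Alexa633 signal left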
Settings: fluorescent ligand competition, stronger effect = higher value

Chain of Estrogen receptor (Homo sapiens) (P03372 whole entry, looked up): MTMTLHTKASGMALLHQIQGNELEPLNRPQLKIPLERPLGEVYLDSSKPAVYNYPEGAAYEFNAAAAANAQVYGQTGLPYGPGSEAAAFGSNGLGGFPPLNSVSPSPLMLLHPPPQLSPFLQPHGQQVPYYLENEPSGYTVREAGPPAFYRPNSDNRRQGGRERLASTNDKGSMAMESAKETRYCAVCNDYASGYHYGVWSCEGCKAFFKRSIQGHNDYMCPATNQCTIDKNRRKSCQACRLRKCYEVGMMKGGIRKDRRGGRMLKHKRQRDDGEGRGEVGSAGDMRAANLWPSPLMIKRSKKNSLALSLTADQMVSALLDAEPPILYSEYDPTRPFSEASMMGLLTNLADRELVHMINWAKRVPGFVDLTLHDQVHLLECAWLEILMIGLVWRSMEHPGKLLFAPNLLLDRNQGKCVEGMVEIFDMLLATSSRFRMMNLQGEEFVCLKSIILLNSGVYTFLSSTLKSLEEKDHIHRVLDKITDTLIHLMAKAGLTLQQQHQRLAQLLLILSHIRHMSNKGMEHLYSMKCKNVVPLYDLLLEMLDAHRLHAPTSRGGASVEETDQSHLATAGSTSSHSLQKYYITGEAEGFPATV

Row | SMILES | inhibition of ligand binding (at 10 µM) | inhibition of ligand binding (binding inhibition, at 0.1 µM) [%]
1 | CCCC1=NN2C(=N)/C(=C\c3ccc(SCc4ccco4)o3)C(=O)N=C2S1 | 14% (inactive) | 26
2 | COc1ccc(/C=N/NC(=O)c2nc(-c3ccccc3)n(-c3ccccc3)n2)c(O)c1 | 41% (inactive) | 52
3 | O=C(COC(=O)c1cccc(S(=O)(=O)N2CCc3ccccc3C2)c1)NCc1ccco1 | 35% (inactive) | 7
4 | O=C(CSc1nc2c(cnn2-c2ccccc2)c(=O)[nH]1)c1ccc(Cl)cc1 | 18% (inactive) | 1
5 | Cc1cc2oc(=O)cc(COC(=O)c3n[nH]c4ccccc34)c2cc1C | 53% (inactive) | 20
6 | Cc1ccccc1OCC1Cc2c(nc(N)c(C#N)c2N)O1 (stereo unspecified) | 31% (inactive) | 13
7 | O=C(NNC(=O)c1ccc(SCC2CCCO2)c([N+](=O)[O-])c1)c1ccc(Cl)c([N+](=O)[O-])c1 (stereo unspecified) | 35% (inactive) | 45
8 | COc1ccc(N2C(=O)c3ccccc3NC2c2ccc(OC)c(CSc3ccccn3)c2)cc1 (stereo unspecified) | 40% (inactive) | 19
9 | Cc1occc1C(=O)NCc1cccc(CNC(=O)c2ccoc2C)c1 | 39% (inactive) | 26
10 | Nc1ccc2nc(CN3CCOCC3)[nH]c2c1 | 42% (inactive) | 41
11 | O=C(Nc1ccccc1[N+](=O)[O-])C1=C(O)CCn2c1nc1ccccc12 | 20% (inactive) | 37
12 | O=C(Nc1cccc2cccc(NC(=O)c3ccco3)c12)c1ccco1 | 54% (inactive) | 46
13 | COC(=O)c1ccc2c(=O)n(CC3CCCO3)c(SCC(=O)Nc3ccccc3Cl)nc2c1 (stereo unspecified) | 45% (inactive) | 37

Reference: PubChem BioAssay AID1211 (NMMLSC, 2008)
